Assay outcomes from PubChem.
HP1b binding inh: HTS for Inhibitors of HP1-beta Chromodomain Interactions with Methylated Histone Tails. Potency, µM (doses to about 114 µM), usual class: inhibitors. Chromobox protein homolog 1 (Homo sapiens), P83916. AlphaScreen HP1-beta / biotin-H3K9me3 peptide binding. AID 540317, 2011. 390,000 tested, 0.56% active; note: nearly all actives have a fitted effect of over 70% in size
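HP1-beta protein (50 nM final) preincubated 30 min at room temperature with biotinylated H3(1-18)K9me3 peptide (50 nM) in PBS pH 7.4, 0.01% Tween-20, then compound added for 30 min. AlphaScreen streptavidin donor/nickel chelate acceptor beads (10 ug/mL final), 30 min dark, luminescence read.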
PLK1 PBD inh: qHTS for Inhibitors of PLK1-PDB (polo-like kinase 1 - polo-box domain): Primary Screen. 360,000 tested, 2.8% active. Potency, µM, usual class: inhibitors. Plk1 PBD binding of FITC phosphopeptide, fluorescence polarization; note: series mostly up to about 57 µM; nearly all actives have a fitted effect of over 65% in size
BAZ2B inh: qHTS Assay for Inhibitors of BAZ2B | Bromodomain adjacent to zinc finger domain protein 2B (Homo sapiens), Q9UIF8 | AlphaScreen BAZ2B-H3K14Ac peptide displacement | Potency, µM (top dose mostly 114 µM), usual class: inhibitors | 360,000 tested, 4.4% active; note: nearly all actives have a fitted effect of over 60% in size
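AlphaScreen luminescence quantifies BAZ2B engagement of H3K14Ac peptide; the protein and biotinylated peptide are both at 50 nM final, buffer PBS pH 7.4 with 0.01% Tween-20, all steps at room temperature.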
G9a inh: qHTS Assay for Inhibitors of Histone Lysine Methyltransferase G9a; Histone-lysine N-methyltransferase EHMT2 (Homo sapiens), Q96KQ7; G9a H3K9 monomethylation, AlphaScreen, 2 h; Potency, µM (top dose mostly 102 µM), hits mostly inhibitors; 350,000 tested, 8.8% active; AID 504332, 2011; note: nearly all actives have a fitted effect of over 75% in size
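Quantitative HTS format: methyltransferase activity on a biotin-tagged H3K9 peptide is measured by AlphaScreen, using a rabbit anti-monomethyl-H3K9 antibody with streptavidin donor and anti-IgG acceptor beads. Final levels are 20 nM enzyme, 500 nM peptide, 20 uM SAM; 2 h RT.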
Sfp PPTase inh: qHTS Assay for Inhibitors of Bacillus subtilis Sfp phosphopantetheinyl transferase (PPTase) | 4'-phosphopantetheinyl transferase ffp (Bacillus subtilis), Q9F4F7 | Biochemical Sfp PPTase activity, qHTS | Potency, µM, hits mostly inhibitors | 310,000 tested, 3.5% active | AID 1490, 2009;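 note: the enzyme is Sfp with the accession as filed and its product quenches rhodamine fluorescence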
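Buffer: 50 mM Hepes-Na pH 7.6, 10 mM MgCl2, 0.01% Nonidet P-40, 0.01% BSA. Enzyme 15 nM, pre-exposed to compound 15 min; substrates then added and fluorescence change tracked over 30 min.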
JMJD2A Tudor inh: qHTS Assay for Inhibitors of JMJD2A-Tudor Domain | Lysine-specific demethylase 4A (Homo sapiens), O75164 | AlphaScreen JMJD2A-Tudor / H3K4me3 peptide binding | Potency, µM (titrated, usually from 114 µM), hits mostly inhibitors | 390,000 tested, 4.4% active | AID 504339, 2011; note: nearly all actives have a fitted effect of over 50% in size
Large screens that a line does not name were inactive. Rows were chosen to be rich in hits. Some 12% of all compounds tested hit in one or more screens of this group. Calls come from the whole dose curve; as a rule, active = well fitted curve in the direction sought with a large enough effect; inconclusive = small, poorly fitted or top-dose-only effect, or another doubt; inactive = no such curve, though single readings can be large; an effect the other way counts as inactive or inconclusive.

COc1ccc2oc(C(=O)N(Cc3ccco3)Cc3cccs3)c(C)c2c1	none (no result: Sfp PPTase inh)
COc1cc(/C=N/NC(=O)c2ccncc2)ccc1OCCN1CCCCC1	none
CC[n+]1ccc(/C=C/c2c[nH]c3ccccc23)cc1	JMJD2A Tudor inh inconclusive (no result: G9a inh)
O=C(C1CCN(CCCc2ccccc2)CC1)N1CCCCC1	HP1b binding inh inconclusive, BAZ2B inh inconclusive, G9a inh 20µM, JMJD2A Tudor inh 0.89µM
O=C(NCc1n[nH]c(=S)n1-c1cccc(Cl)c1)c1ccc(S(=O)(=O)N2CCCCC2)cc1	G9a inh 3.2µM
COc1cc(/C=N/NC(=O)C(=O)N2CCCCCC2)ccc1O	none (no result: G9a inh)
CC(=O)N(c1cccc(C)c1)C1SC(=O)N(c2ccccc2)C1=O (stereo not given)	PLK1 PBD inh 24µM
OC1c2ccccc2-c2nc3ccccc3cc21 (stereo not given)	none (no result: HP1b binding inh, PLK1 PBD inh, BAZ2B inh, G9a inh, JMJD2A Tudor inh)
COc1ccccc1-n1nnnc1SCC(=O)Nc1oc(C)c2c(C)n[nH]c(=O)c12	G9a inh 11µM (no result: Sfp PPTase inh)
NCCC[C@@H](CC(=O)N[C@@H]1CCCC[C@H]1C(=O)N[C@H](CC(=O)N[C@@H](CCC(=O)O)CC(=O)O)Cc1c[nH]c2ccccc12)NC(=O)C[C@H](Cc1ccccc1)NC(=O)[C@@H]1CCCC[C@H]1N	none (no result: HP1b binding inh, PLK1 PBD inh, BAZ2B inh, G9a inh, JMJD2A Tudor inh)
CCOC(=O)c1ccc2[nH]c3c(c2c1)CN(C)CC3	none
O=C(c1ccc(CSc2nc3ccncc3n2Cc2ccc(F)cc2)cc1)N1CCCCCC1	G9a inh inconclusive (no result: PLK1 PBD inh, Sfp PPTase inh)
Cc1cc(N/N=C/c2ccc(N(C)C)cc2)nc(NCc2ccccc2)n1	BAZ2B inh 13µM, Sfp PPTase inh 20µM, JMJD2A Tudor inh inconclusive
Cc1ccc(C(=O)CSc2nnc3ccc4ccccc4n23)cc1	none (no result: PLK1 PBD inh, Sfp PPTase inh)
COc1ccc(C)cc1NC(=O)c1cnc2n(c1=O)CCS2	none
CC(C)n1c(SCC(=O)N2CCN(C)CC2)nc2c1c(=O)n(C)c(=O)n2C	none
Clc1ccc(CN2CCN(c3ncnc4scc(-c5cccs5)c34)CC2)cc1	G9a inh 31.6µM
COc1ccccc1NC(=O)CSc1ccc(-c2cccs2)nn1	G9a inh inconclusive
O=C1C(=C(c2ccccc2)c2ccccc2)Nc2ccccc21	HP1b binding inh 16µM, BAZ2B inh 11µM, JMJD2A Tudor inh 28µM
O=C(c1ccc(-c2ccccc2)cc1)N1CCN(Cc2ccccn2)CC1	BAZ2B inh inconclusive, G9a inh 40µM, JMJD2A Tudor inh inconclusive
Nc1c(C(=O)N2CCCC2)sc2nc3c(cc12)CCCCCC3	G9a inh inconclusive, Sfp PPTase inh 56µM
NCC(=O)N[C@@H](CCCN=C(N)N)C(=O)NCC(=O)N[C@@H](CC(=O)O)C(=O)N[C@@H](CO)C(=O)N1CCC[C@H]1C(=O)O	none (no result: HP1b binding inh, PLK1 PBD inh, BAZ2B inh, G9a inh, JMJD2A Tudor inh)
Cc1cccc(N2CCN(c3ccc(C(=O)O)cc3NC(=O)c3cccc(Cl)c3)CC2C)c1 (stereo not given)	BAZ2B inh inconclusive, JMJD2A Tudor inh 56µM (no result: PLK1 PBD inh, Sfp PPTase inh)
O=C(O)c1ccc2c(c1)C(=O)N(c1cccc(C(=O)/C=C/c3ccccc3)c1)C2=O	PLK1 PBD inh 42µM, Sfp PPTase inh inconclusive (no result: G9a inh)
COc1cccc(C2C=C(c3ccc(C)cc3)Nc3c(C(=O)Nc4ccc(F)cc4)cnn32)c1OC (stereo not given)	BAZ2B inh inconclusive, G9a inh inconclusive, JMJD2A Tudor inh inconclusive (no result: PLK1 PBD inh, Sfp PPTase inh)
CC1CCCC(C)N1/N=C/C=C/c1ccccc1[N+](=O)[O-] (stereo not given)	HP1b binding inh 28µM, BAZ2B inh 22µM, G9a inh 32µM, JMJD2A Tudor inh 40µM
Cc1ccc(-n2c(=O)cc(N3CCN(c4ccccc4Cl)CC3)[nH]c2=O)cc1	none (no result: PLK1 PBD inh, Sfp PPTase inh)
Cc1nc2c(C(=O)NCCCN(CC(C)C)CC(C)C)cnn2c(C)c1Cc1c(F)cccc1Cl	none (no result: PLK1 PBD inh, Sfp PPTase inh)
O=C1CC(c2ccccc2O)Oc2ccc(O)cc21 (stereo not given)	none (no result: HP1b binding inh, PLK1 PBD inh, BAZ2B inh, G9a inh, JMJD2A Tudor inh)
Cc1ccccc1NC(=O)CSc1ccc(-c2ccco2)nn1	Sfp PPTase inh 22µM
CC(C)Oc1ccc(C(=O)NN2C(=O)NC3(CCCCC3)C2=O)cc1	none (no result: Sfp PPTase inh)
CC(=O)Nc1ccc(NS(=O)(=O)c2cc(-c3n[nH]c(=O)c4ccccc34)ccc2C)cc1	BAZ2B inh 79µM
O=C(CN1CCCCC1)Nc1c2c(nc3ccccc13)N(c1ccccc1)CC2	HP1b binding inh inconclusive, BAZ2B inh 56µM, G9a inh 14µM, JMJD2A Tudor inh inconclusive
Oc1ccc(Nc2nc3ccccc3nc2Nc2ccc(O)cc2)cc1	HP1b binding inh inconclusive, BAZ2B inh 50µM, G9a inh 10µM, JMJD2A Tudor inh inconclusive
Cc1nnc2c(N3CCN(c4ccccc4F)CC3)nc3ccccc3n12	none (no result: PLK1 PBD inh, Sfp PPTase inh)
CNC(=O)COc1ccc(NC(=O)CCn2nc(-c3ccc(C)cc3)c3ccccc3c2=O)cc1	none (no result: PLK1 PBD inh, Sfp PPTase inh)
COc1ccc(-c2csc(NC(=S)NC(=O)c3ccco3)n2)cc1	G9a inh inconclusive, Sfp PPTase inh inconclusive
O=C(/C=C/c1ccc2c(c1)OCO2)c1ccccn1	BAZ2B inh inconclusive, G9a inh inconclusive, Sfp PPTase inh 31.6µM
O=C(OCC(=O)N1CCOCC1)c1ccc2ccccc2c1O	G9a inh inconclusive (no result: Sfp PPTase inh)
CNS(=O)(=O)c1cc(C(=O)O)ccc1OC	PLK1 PBD inh 27µM, JMJD2A Tudor inh 13µM
CCC(=O)O[C@@]1(C(=O)CCl)C(C)CC2C3CCC4=CC(=O)C=C[C@@]4(C)[C@]3(F)C(O)C[C@]21C (stereo not given in full)	none (no result: HP1b binding inh, PLK1 PBD inh, BAZ2B inh, JMJD2A Tudor inh)
O=C(Nc1cccc2cccnc12)OC(Cl)(Cl)Cl	none (no result: PLK1 PBD inh, BAZ2B inh, G9a inh, Sfp PPTase inh)
CN1CCCCc2c1nc1ccccc1c2N (tested in a mixture with another compound)	G9a inh inconclusive
O=c1c2ccccc2cnn1Cc1n[nH]c(=S)n1-c1ccc(Cl)cc1	G9a inh 1.8µM, JMJD2A Tudor inh 22µM
COc1ccc(OCc2nn3c(Cn4cnc5ccccc54)nnc3s2)cc1	HP1b binding inh inconclusive, PLK1 PBD inh 15µM, G9a inh 5.62µM, Sfp PPTase inh 25.1µM
Cc1ccc(/C=N/NC(=O)CSc2nnc(-c3ccccc3)n2-c2ccc(Cl)cc2)o1	BAZ2B inh inconclusive, G9a inh 45µM
CCN1C(=O)c2cccc3c(N)ccc(c23)C1=O	PLK1 PBD inh 2.99µM, G9a inh 50.1µM
Cc1ccc(NS(=O)(=O)c2c(C)nc3sccn3c2=O)c(Cl)c1	none (no result: PLK1 PBD inh, Sfp PPTase inh)
O=C(O)COc1ccccc1/C=N/NC(=O)CSc1nc2ccccc2n1Cc1ccccc1Cl	PLK1 PBD inh 60µM, BAZ2B inh 71µM, G9a inh inconclusive, JMJD2A Tudor inh inconclusive
Cc1ccc(CC(=O)Nc2nnc(-c3ccc(F)cc3)o2)c(C)c1	none
